Assay results from PubChem BioAssay AID1851 (National Center for Advancing Translational Sciences (NCATS), 2009).
Where “and” joins values, the source holds several entries; their conditions need not be identical. Identical values can stand only once. About 2,600 (16%) of roughly 16,000 compounds were called active. Not shown: some 20% with an inconclusive outcome. These entries were drawn from the full list. Values without a mark were called inactive. Calls come from the whole dose curve; as a rule, active = well fitted curve in the direction sought with a large enough effect; inconclusive = small, poorly fitted or top-dose-only effect, or effect the other way; inactive = no such curve, though single readings can be large or run the other way.

The molecules below were run against Cytochrome P450 2D6 (Homo sapiens) (UniProt P10635) (assay: Cytochrome panel assay with activity outcomes). Conditions: recombinant CYP, pro-luciferin dealkylation, luminescence, p450-cyp2d6; series mostly up to 57.1 µM.
Sequence of Cytochrome P450 2D6 (Homo sapiens) (P10635 whole entry, looked up): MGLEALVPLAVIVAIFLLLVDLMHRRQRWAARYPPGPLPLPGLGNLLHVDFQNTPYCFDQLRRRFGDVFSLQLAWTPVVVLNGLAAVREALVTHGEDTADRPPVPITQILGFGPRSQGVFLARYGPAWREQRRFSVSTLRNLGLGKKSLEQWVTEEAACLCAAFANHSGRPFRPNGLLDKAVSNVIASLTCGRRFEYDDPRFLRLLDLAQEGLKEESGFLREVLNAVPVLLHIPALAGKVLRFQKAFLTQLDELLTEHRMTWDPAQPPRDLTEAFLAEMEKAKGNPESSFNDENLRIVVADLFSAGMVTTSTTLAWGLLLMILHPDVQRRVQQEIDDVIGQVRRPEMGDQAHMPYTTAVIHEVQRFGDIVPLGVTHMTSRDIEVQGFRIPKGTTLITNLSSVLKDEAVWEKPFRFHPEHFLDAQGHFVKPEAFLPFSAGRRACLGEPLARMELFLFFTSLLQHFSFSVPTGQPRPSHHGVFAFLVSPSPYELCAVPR
% is set by controls: 0 for no effect and ±100 for the full control effect.

Structure (SMILES) | AC50 | activity, negative = inhibition
O=C(CCNS(=O)(=O)c1cccs1)N1CCCCCC1 | inactive | 
CCN(CC)S(=O)(=O)c1ccc2c3c(cccc13)C(=O)S2 | 12.6 µM (active) | 
Cn1cccc1C(=O)N1CCC[C@@]2(CCN(c3ccccn3)C2)C1 | inactive | 
O=C(Cn1cccc1C(=O)c1ccccc1)NCc1cccs1 | 5.01 µM (active) | 
Cc1cc(N2CCN(C)CC2)n2nc(-c3ccc(Cl)cc3)nc2n1 |  | 15% [at 11.4 µM]
CN1CCc2cccc3c2[C@@H]1Cc1ccc(O)c(O)c1-3 | inactive | 
OCCCNCc1ccccn1 |  | 12.8% [at 11.4 µM]
O=C(O)c1ccccc1C(=O)Nc1ccc(S(=O)(=O)Nc2nccs2)cc1 | inactive | 
COc1cc(CNC2CCCC2)cc(Cl)c1OCc1ccccc1Cl | 0.891 µM (active) | 
Cc1ccc2nc(CC(=O)c3ccc4ccccc4c3)c(=O)[nH]c2c1 |  | -4.59% [at 11.4 µM]
COCCN(C(=O)Nc1ccc(OC)cc1OC)C1CCN(C(C)=O)CC1 | inactive | 
O=C(O)c1cc(N=Cc2ccccc2O)cc(C(=O)O)c1 |  | 7.13% [at 11.4 µM]
CC(C)NC(=O)N1CCCC2(CCN(S(=O)(=O)c3ccccc3)CC2)C1 | 0.316 µM (active) | 
CN(Cc1ccco1)c1ncncc1-c1ccc2c(c1)OCO2 | 1.26 µM (active) | 
CCN1CCCC1CNC(=O)CSCc1nc(-c2ccccc2C)oc1C (configuration not stated) | 8.91 µM (active) | 
COC(=O)c1ccc(N2CCN(CC(=O)c3ccc(-c4ccccc4)cc3)CC2)c([N+](=O)[O-])c1 | 12.6 µM (active) | 
Cn1c(SCC(=O)c2ccc3c(c2)Cc2ccccc2-3)nnc1-c1ccccc1 | inactive | 
CCC(=O)O[C@@H]1[C@H](C)O[C@H](O[C@H]2[C@@H](N(C)C)[C@H](O)[C@@H](O[C@@H]3[C@@H](CC=O)C[C@@H](C)[C@@H](O)/C=C\C=C/C[C@@H](C)OC(=O)C[C@@H](OC(=O)CC)[C@H]3OC)O[C@H]2C)C[C@]1(C)O | inactive | 
CCOC(=O)CCCNC(=O)c1cncc(Br)c1 | inactive | 
COc1ccc([C@@H]2CC(=O)c3c(O)cc(O[C@H]4O[C@@H](CO[C@H]5O[C@@H](C)[C@@H](O)[C@@H](O)[C@@H]5O)[C@@H](O)[C@@H](O)[C@@H]4O)cc3O2)cc1O | inactive | 
C[N+]1(CCCC[N+]2(C)CCCCCCC2)CCCCCCC1 |  | -7.84% [at 11.4 µM]
O=C(c1cnccn1)N1CCC2(CC1)CCN(c1ncccn1)CC2 | inactive | 
CSc1ccc2c(c1)[C@H](N1CCN(C)CC1)Cc1ccccc1S2 | 3.98 µM (active) and 1.58 µM (active) and 316 nM (active) | 
CCC[C@@H]1C[C@@]1(CCC)C(NC(=O)c1ccccc1)c1cccc(Cl)c1 (some centres not stated) | 3.16 µM (active) | 
Cc1cc(NC(=O)CCC(=O)N(CC2CCCO2)C(C(=O)NC2CCCC2)c2cccnc2)no1 (configuration not stated) | inactive | 

Structure (SMILES) | AC50 | activity, negative = inhibition
CC(=O)Nc1ccc(S(=O)(=O)c2ccc(N)cc2)cc1 | inactive | 
O=[N+]([O-])c1ccc(/C=N/N/C(=N/c2ccccn2)c2ccccn2)cc1 | inactive | 
NC1=NC2(CCCCCC2)n2c(nc3ccccc32)N1 | 12.6 µM (active) | 
CC(C)CN1CCC2(CC1)CCN(C(=O)c1cnccn1)CC2 | 10 µM (active) | 
CC(C)(C)OC(=O)N1CCCC1C(=O)NCCc1ccccc1 (configuration not stated) | inactive | 
Cc1ccc(N(Cc2ccccc2)Cc2ccccc2)cc1 |  | 0.619% [at 11.4 µM]
N#CCSc1ncnc2c1cnn2CCO | inactive | 
COc1ccc(C(=O)NCS(=O)(=O)c2ccc(C)cc2)cc1 | inactive | 
COc1cccc(Nc2ncc3nc(C)c(=O)n(CCc4ccccc4)c3n2)c1 | inactive | 
COC(=O)c1c(NC(=O)Cn2cc([N+](=O)[O-])cn2)sc2c1CCC2 | inactive | 
CCCCN(CC)Cc1ccc(CNC(=O)Nc2ccc(OC)cc2OC)o1 | 0.501 µM (active) | 
Cc1ccc(C)c(N(CC(=O)NC2CCCC2)C(=O)c2cc3cc4cccc(C)c4nc3s2)c1 | inactive | 
O=C1c2ccccc2C2=Nc3ccccc3SC(c3ccccc3F)C12 (configuration not stated) | inactive | 
CCNc1nc(NCC)nc(ON=C(C)C)n1 | inactive | 
CC(C)C(=O)NC(=S)Nc1ccccc1C(=O)Nc1ccccc1 | inactive | 
CCCC[C@@H]1C[C@H]1C(NC(=O)c1ccccc1)c1ccc(-c2ccccc2)cc1 (some centres not stated) | inactive | 
CC1CCC(C(=O)O)([C@H](Br)C(=O)O)CC1 (some centres not stated) |  | -1.57% [at 11.4 µM]
CCc1c(O)nc(SCC(=O)NC(C)(C)C)n(-c2ccccc2)c1=O | inactive | 
CCCCn1c(SCC(=O)N2CCCC2)nc2c1c(=O)n(C)c(=O)n2C | inactive | 
O=C(O)c1cccnc1 |  | -0.65% [at 25.6 µM]
COc1nc(C)nc(Cl)c1NC1=NCCN1 | inactive | 
N[C@H](C(=O)O)c1cccc(O)c1 | inactive | 
CC(C)CN1CCCC2(CCN(C(=O)c3csnn3)CC2)C1 | 5.01 µM (active) | 
CCN1CCc2c(sc(NC(=S)NC(=O)c3ccccc3)c2C#N)C1 | inactive | 
Cc1nc2ncnn2c(C)c1CCC(=O)Nc1ccc(S(=O)(=O)N2CCCCCC2)cc1 | inactive | 

Structure (SMILES) | AC50 | activity, negative = inhibition
Cc1nn(Cc2c(F)c(F)c(F)c(F)c2F)c(C)c1NC(=O)c1c(-c2ccccc2)nn(-c2ccccc2)c1C | inactive | 
Nc1ccccc1S(N)(=O)=O | inactive | 
C[C@@H](c1ccccc1)N1C(=O)[C@@H]2[C@H]3C(=CC[C@H]2C1=O)C(=O)[C@H]1O[C@H]1[C@H]3O |  | 5.61% [at 11.4 µM]
CC(C)Cn1cnc2c(Sc3c([N+](=O)[O-])ncn3C)nc(N)nc21 |  | 8.92% [at 11.4 µM]
Cn1nnnc1SCc1ccccc1[N+](=O)[O-] | inactive | 
C/C(CCC(=O)OC[C@@H]1O[C@H](C#Cc2ccccc2)C=C[C@@H]1Oc1ccc(C)cc1)=N/OC[C@@H](C)[C@H](OCc1ccccc1)C(C)C |  | -14.2% [at 11.4 µM]
CCO[P@]1(=O)OC[C@@H]2O[C@H](n3cnc4c(N)ncnc43)[C@H](O)[C@@H]2O1 |  | 4.83% [at 11.4 µM]
Cc1cc(C)c2cc(C#N)c(NCCOC(=O)c3ccccc3C)nc2c1 | inactive | 
CN1CCN(c2ccc([N+](=O)[O-])cc2C(=O)N2CCOCC2)CC1 | inactive | 
COc1ccc(O[C@H]2C=C[C@@H](c3ccccc3)O[C@H]2CO/N=C(/C)CCC(=O)OC[C@@H]2O[C@H](C#Cc3ccccc3)C=C[C@@H]2Oc2ccc(C)cc2)cc1 |  | 11.9% [at 11.4 µM]
CC(C)=NO[C@@H](C)c1cn([C@H](CO)Cc2ccccc2)nn1 |  | 6.42% [at 11.4 µM] and -9.14% [at 11.4 µM]
Cc1ccccc1-c1nc(NC2CCNCC2)c2ccccc2n1 | inactive | 
COc1cccc(/C=N\NC(=O)C2C(=O)NCC2c2ccccc2)c1O (configuration not stated) | inactive | 
CC(C)=NO[C@@H](C)c1cn([C@@H]2COC[C@@H]2O)nn1 |  | 14.3% [at 11.4 µM]
Cc1cccc(C)c1NC(=O)CN1CCN(CCCC(c2ccc(F)cc2)c2ccc(F)cc2)CC1 | 5.01 µM (active) | 
COc1cccc(Nc2ncc3nc(CCc4ccccc4)c(=O)n(CCC#N)c3n2)c1 | inactive | 
O=C(O)/C(=C\c1ccccc1)Cc1ccccc1 |  | -3.61% [at 11.4 µM]
Nc1ncnc2c1ncn2[C@@H]1O[C@@H](C(=O)NC2CC2)[C@H](O)[C@@H]1O | inactive | 
NC(=O)OC[C@H](O)COc1ccc(Cl)cc1 | inactive | 
COC(=O)c1ccc2ccn(CC(=O)NC3CCCCC3)c2c1 | inactive | 
Nc1ccc2c3c(cccc13)C(=O)NC2=O | inactive | 
COC(=O)c1ccccc1OCC(=O)N1CCN(c2ccc(Cl)cc2)CC1 | inactive | 
Cc1nc2cnc(Nc3ccccc3)nc2n(Cc2cccs2)c1=O | inactive | 
Cc1cccc(NC(=O)c2cc(N3C(=O)CCC3=O)ccc2Cl)n1 | inactive | 
COc1ccc(S(=O)(=O)N(CCc2ccccc2)CC(=O)N2CCOCC2)cc1 | inactive | 

Structure (SMILES) | AC50 | activity, negative = inhibition
CCCCn1c(=N)n(CC(=O)c2ccco2)c2ccccc21 | 0.708 µM (active) | 
C[C@@H]1NCC[C@H](CC(=O)O)[C@H]1CC(=O)O |  | 5.62% [at 11.4 µM]
ClC(Cl)(Cl)C(N1CCN(c2ccccc2)CC1)N1CCN(c2ccccc2)CC1 |  | 4.26% [at 11.4 µM]
CC(C)CO/N=C1/C[C@@H](O)[C@@H](O)[C@@H]2[C@@H]3C(=O)N(Cc4ccc5c(c4)OCO5)C(=O)[C@H]3CC[C@@H]12 |  | -15.9% [at 11.4 µM]
O=c1cc(N2CCC(Cc3ccccc3)CC2)[nH]c(=O)n1C1CCCCC1 | inactive | 
COc1ccc(-n2c(=O)cnc3cnc(OC)nc32)cc1 | inactive | 
COc1cccc(Cn2c(=O)c(CCc3ccccc3)nc3cnc(OC)nc32)c1 | inactive | 
Cc1ccccc1NC(=O)CSc1nnc(-c2ccccc2)n1-c1ccccc1 | 1.78 µM (active) | 
Cc1ccc(/C(N)=N/OC(=O)Cc2cccs2)cc1 | inactive | 
CCN(C(=O)COc1cc(=O)n(C)c2ccccc12)c1cccc(Cl)c1 | inactive | 
Cc1ccc(S(=O)(=O)N[C@@H]2COC(=O)C/C=C\[C@H](C)COC(=O)N[C@@H](C)C(=O)C/C=C\[C@H]2C)cc1 |  | 2.75% [at 11.4 µM]
CN(Cc1ccco1)c1ccnc(-c2cccc(NS(C)(=O)=O)c2)n1 | 20 µM (active) | 
Clc1ccc(Sc2cc(N3CCOCC3)nc(-c3ccccc3)n2)cc1 | inactive | 
CN(Cc1ccco1)c1ncncc1-c1cccnc1 | inactive | 
COC(=O)c1c(-n2c(C)cc(C=O)c2C)sc2c1CCCC2 | inactive | 
C#CCOCCCC(=O)O |  | 15.7% [at 11.4 µM]
Fc1ccc(-c2[nH]ncc2-c2nnnn2-c2ccccc2)c(F)c1 | inactive | 
CCc1c(C)nc(N)n2c(SCC(=O)Nc3ccccc3)nnc12 | 1.41 µM (active) | 
CN(C)c1ccc(-c2nccc(NCc3cccs3)n2)cc1 | 0.126 µM (active) | 
COc1cccc(-c2nnc3n2N=C(C(C)(C)C)CS3)c1 | inactive | 
CC(=O)N1CCC2(CCCN(C(c3ccccc3)c3ccccc3)C2)CC1 | 7.94 µM (active) | 
O=C(Oc1ccc(C(=S)N2CCOCC2)cc1Br)c1cc(Cl)ccc1Cl | inactive | 
